CF NFkB inh = blocks PAF-induced NF-kB reporter in cystic fibrosis cells; inhibition, % at 5 µM; 0.86% of 360,000 active; AID 588850; KKLEB NF-kB-GFP reporter, GFP fluorescence overnight;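 active = at least 50% inhibition at 5 µM, scaled per plate between neutral and stimulator controls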;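 note: PAF is a Pseudomonas aeruginosa culture filtrate used as stimulus; plate controls were PAF-stimulated DMSO wells for no effect and unstimulated DMSO wells for full effect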
CHOP inhibitor = CHOP inhibition in unfolded protein response | CHO-K1 CHOP-promoter luciferase, tunicamycin-induced, 15-18 h | inhibition, % at 10 µM | 3.8% of 220,000 active;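 active = compounds that reduced the stress-induced luciferase reporter signal by more than about 70% of percent inhibition, limit read from the data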;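 note: 0% = tunicamycin plus vehicle and 100% = wells without tunicamycin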
KKLEB cytotox = CF airway cell cytotoxicity counter-screen | KKLEB CF airway cells viability, ATPlite luminescence, overnight; stronger effect = lower value; cells stimulated with P. aeruginosa culture filtrate | activity change (cytotoxicity), % at 5 µM | 0.36% of 360,000 active | AID 602141;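 active = corrected activity change at or below -50% at 5 µM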
HIF-2a inh = HIF-2a inhibition. 786-0 RCC cells HIF-2a reporter, luciferase luminescence, overnight. 0.72% of 360,000 active. inhibition, % at 18.8 µM;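 active = inhibition of the luminescence signal of 40% or more relative to plate controls, in a single-dose primary screen at 18.75 µM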
MITF TRPM1 inh = reduces MITF-dependent TRPM1 promoter luciferase signal | SK-MEL-5 TRPM1 promoter luciferase, 24 h | inhibition, % at 12.5 µM | 0.83% of 330,000 active | AID 488899;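 active = mean inhibition across replicates of 60% or more, whatever share of single replicates reaches that level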
Peg3 prom inh = reduces Peg3 promoter-driven luciferase expression in HeLa. HeLa PEG-Prom luciferase reporter, luminescence, overnight. inhibition, % at 20 µM. 1.7% of 360,000 active;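 active = inhibition of at least 50% at 20 µM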
The depositor's hits bear a star; · = no result shown. In the library only some 4.3% were active in any assay of this set; here they are far more common.

SMILES	CF NFkB inh	CHOP inhibitor	KKLEB cytotox	HIF-2a inh	MITF TRPM1 inh	Peg3 prom inh
CC(C)c1ccc(S(=O)(=O)/N=C2\C=C(NS(=O)(=O)c3ccccc3)C(=O)c3ccccc32)cc1	74*	·	-3	-13	20	-7
O=C(NCC(=O)N1CCN(S(=O)(=O)c2ccccc2C(F)(F)F)CC1)c1sc2ccccc2c1Cl	48	·	-55*	5	8	11
COC(=O)C(C)NC(=O)c1cn(-c2ccccc2OC)c(=O)c2ccccc12 (configuration not stated)	-14	·	5	7	14	11
Cn1c(=O)c2c(SC3CCCC3)nc(C3CC3)nc2n(C)c1=O	32	80*	11	8	·	7
CCCC(=O)NC(c1ccco1)c1cc(Cl)c2cccnc2c1O (configuration not stated)	-25	-5	4	20	4	69*
O=S(=O)(c1ccc(F)cc1)N1CC2CCCN2c2ccc(C(F)(F)F)cc21 (configuration not stated)	-9	75*	2	22	-6	36
COc1ccc(C(=O)c2c[nH]c(C(=O)N=CN(C)C)c2)cc1	-7	12	16	-46	-12	-25
O=C(COc1ccc2ccccc2c1)Nc1ccc2c3c(cccc13)CC2	13	92*	0	-5	19	12
COc1ccc(-c2cnc3c(NC(C)=O)cc(-c4ccc(C(=O)NC5CC5)cc4)cn23)cc1OC	46	·	-13	2	·	36
CC12CCC(=O)C=C1CCC1C2C(O)CC2(C)C1CCC21OCC1=O (configuration not stated)	26	·	12	9	4	-7
Cc1cnc(NC(=O)c2sc3ccccc3c2Cl)s1	-27	-4	-54*	12	18	8
CCOC(=O)c1c(C)oc2c1cc(O)c1ccccc12	-15	77*	-5	-37	-45	-303
O=C(C(Br)=Cc1ccccc1)c1ccccc1	94*	·	-43	86*	94*	108*
O=C1CCc2cc(S(=O)(=O)N3CCN(c4cccc(C(F)(F)F)c4)CC3)ccc2N1	2	87*	-8	0	13	9
CN1CCc2cc3c(c4c2[C@H]1[C@H](O)c1ccccc1-4)OCO3	-349	6	8	32	5	66*
COc1ccc2cc3cc(C(=O)NCCc4ccc(OC)c(OC)c4)oc3nc2c1	3	10	-4	24	65*	53*
Cc1c(O)cc2c(c1O)C(=O)CC(c1ccc(O)cc1)O2 (configuration not stated)	8	3	1	16	·	3
O=C(CN1CCN(Cc2ccccc2)CC1)c1ccc(Br)cc1	14	0	10	-9	0	-2
Cn1ccc(NC(=O)c2ccc([N+](=O)[O-])cc2)n1	18	·	2	-34	-6	-8
CCOc1ccccc1-n1c(SC(C)C(=O)NCC2CCCO2)nc2ccccc2c1=O (configuration not stated)	-4	·	0	24	-1	22
O=c1[nH]c(-c2ccc(F)cc2)nc2c1sc(=S)n2-c1ccccc1	15	33	-2	-3	0	28
COc1ccc(C(=O)N(C)C(C)c2nccs2)cc1OC1CCN(C(C)=O)CC1 (configuration not stated)	-13	·	0	9	·	-8
O=C(O)CCCCCC[C@H]1C(=O)NC(=O)N1CC[C@@H](O)C1CCCCC1	·	1	·	·	·	·
Cc1nc2c(OCc3ccc(F)c(F)c3)cccn2c1N(C)C(=O)CCC1CCCC1	-2	·	-18	1	·	26
CCCC(=O)Nc1ccccc1-c1nnn(CC(=O)Nc2ccc(OCC)cc2)n1	-12	80*	5	4	14	20
SMILES	CF NFkB inh	CHOP inhibitor	KKLEB cytotox	HIF-2a inh	MITF TRPM1 inh	Peg3 prom inh
Cc1ccc(-c2cc(C(=O)Nc3ccc(S(=O)(=O)Nc4nc(C)cc(C)n4)cc3)c3ccccc3n2)cc1	-10	44	-1	-7	5	4
CCC(C)c1ccc(S(=O)(=O)N2CCN(C(=O)c3ccc(Cl)c(S(=O)(=O)N4CCOCC4)c3)CC2)cc1 (configuration not stated)	7	·	8	-9	30	20
O=C(CSc1ccc2c(c1)OCCO2)NC(=O)Cc1ccccc1	-5	-16	2	13	-4	0
O=c1c(Cl)c(NCCCO)cnn1-c1nc2ccccc2[nH]1	-7	17	5	-99	5	99*
COc1ccc(N2CCC(CNS(=O)(=O)c3cccc(C(F)(F)F)c3)C2)cc1 (configuration not stated)	-13	74*	-3	-25	-20	4
Cc1nn(Cc2ccc(F)cc2)c2sc(C(=O)Nc3nccs3)cc12	22	93*	-14	10	16	16
CC(C)C[C@H](NC(=O)c1nc[nH]c1C(=O)NC(c1ccccc1)c1ccccc1)C(=O)OC(C)(C)C	34	-38	-2	35	9	84*
Cc1nc2c(OCc3ccccc3)cccn2c1N(C)C(=O)C1CCCCC1	-20	·	19	14	·	12
O=C(Cc1cccs1)NNC(=S)NC(=O)c1ccccc1	2	33	4	-9	-4	-40
Cc1ccc(/C=C/C(=O)c2cc(Br)ccc2OC(=O)c2ccco2)cc1	-18	21	-4	-69	27	0
COc1ccccc1C(=O)Nc1nnc(-c2ccc3c(c2)CCCC3)o1	-5	80*	-2	-238	·	-86
N#C/C(=C\c1cccnc1)C(=O)Nc1ccc(O)cc1F	2	·	8	7	-21	-7
Cc1nn(-c2ccc(F)cc2)c(Cl)c1/C=N/NC(=O)c1cccs1	15	93*	-8	-172	-66	-205
CCn1cc(C(=O)O)c(=O)c2cc(F)c(N/N=C/c3ccccc3[N+](=O)[O-])cc21	-48	78*	18	-1	-9	35
CC1(C(=O)Nc2ccccc2Br)CCN1C(=O)Cc1ccccc1Cl (configuration not stated)	-3	·	-4	7	·	-1
Cc1ccc2nc(-c3ccccc3)cc(C(=O)Nc3cccnc3)c2c1	-20	·	2	-50	8	-31
CC1CCN(CCNC(=O)c2ccc3c(=O)n(Cc4ccc(Cl)cc4)c(=S)[nH]c3c2)CC1	-5	·	-12	30	45	95*
COc1ccc(/C=C/C(=O)NC(=S)NCCc2ccc(OC)c(OC)c2)cc1	-17	88*	-6	16	21	46
O=C(COc1ccc(/C=C\[N+](=O)[O-])cc1)N1CCOCC1	5	85*	5	19	4	5
COCc1cc(=O)[nH]c(Nc2nc3ccccc3o2)n1	-24	26	3	-94	-8	-97
Cc1cc(OCC(=O)Nc2ccc(N3CCN(C)CC3)cc2)ccc1Cl	-26	·	12	-131	-49	-170

Screening results from PubChem BioAssay.
